Data published in PubChem BioAssay (Tox21).
Records with an inconclusive call do not appear. Activity calls are given as the source filed them. The call rests on the fitted dose curve; in most records, active means well fitted curve in the direction sought with a large enough effect in the repeat runs; inconclusive means weak or mixed curves; inactive means no such curve, though single readings can be large; an effect the other way counts as inactive or inconclusive.

experiment: qHTS RealTime-Glo MT Cell Viability Assay in HepG2 cells - 24 hour (AID 1224867); settings: RealTime-Glo luminescence; series mostly up to 76.8 µM; activity change, negative = cytotoxicity: at the top concentration
Procedure, shortened: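 qHTS, HepG2, 600 cells/well, RealTime-Glo (NanoLuc + prosubstrate) added with cells; 5 h preincubation; DMSO compound addition; 37 C; luminescence at 0/8/16/24/32/40 h.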
Further: nearly all actives have a fitted effect of over 50% in size.
On the % scale 0 is the no-effect control and ±100 the full control effect.

SMILES	activity change, negative = cytotoxicity
CC(C)(N)Cc1ccc(Cl)cc1	-1.14% [at 35.3 µM] (inactive)
Oc1ccc2c3c1O[C@H]1[C@@H](O)C=C[C@H]4[C@@H](C2)NCC[C@@]341	-2.24% (inactive)
N[C@@H]1C[C@H]1c1ccccc1	0.786% [at 35.3 µM] (inactive)
O=P(O)(O)c1ccccc1	-1.45% (inactive)
CCCCCCC1CCOC1=O (stereo unspecified)	2.11% (inactive)
Clc1cc2c(cc1Cl)Oc1cc(Cl)c(Cl)cc1O2	-2.29% [at 0.29 µM] (inactive)
O=C(O)C(Br)(Br)Br	-17.1% (inactive)
CC(C)N(Cc1ccccc1)C(=O)C(C)(C)C	2.57% (inactive)

experiment: qHTS RealTime-Glo MT Cell Viability Assay in HEK293 cells - 32 hour (AID 1224868); settings: RealTime-Glo luminescence; series mostly up to 76.8 µM; activity change, negative = cytotoxic: at the top concentration; further: top concentration of the series differs between compounds
Procedure, shortened: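 Assay medium contained NanoLuc luciferase plus cell-permeant prosubstrate, added with HEK293 cells at 600 cells/well. After 5 h at 37 C/5% CO2 compounds were added; plates stayed at 37 C for 40 h with serial luminescence reads.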

SMILES	activity change, negative = cytotoxic
CCC(=O)OC1(c2ccccc2)CCN(C)CC1	-12% (inactive)
CCCCOC(C)=O	8.68% (inactive)
COC1=CC(=O)O[C@@H](/C=C/c2ccccc2)C1	-16% (inactive)
CCC(C(N)=O)N1CCCC1=O (stereo unspecified)	5.19% [at 35.3 µM] (inactive)
O=C(O)CBr	5.19% (inactive)
CCCN1CCC[C@@H]2Cc3nc(N)ncc3C[C@H]21	1.67% [at 35.3 µM] (inactive)
CC(C)c1ccc(O)cc1	0.658% (inactive)
[P]#[In]	-1.72% (inactive)
CC1N=C(N)OC1c1ccccc1 (stereo unspecified)	-6.02% (inactive)
CCCOc1nn(C(=O)NS(=O)(=O)c2ccccc2C(=O)OC)c(=O)n1C	21.2% (inactive)
COC(=O)[C@@H](N)CCCN/C(N)=N/[N+](=O)[O-]	3.96% [at 35.3 µM] (inactive)
CCN[C@@H](C)Cc1cccc(C(F)(F)F)c1	1.03% [at 35.3 µM] (inactive)
O=c1[nH]oc2c1CCNC2	6.11% [at 35.3 µM] (inactive)
CC(C)(C)C(=O)Cl	0.182% (inactive)
CCCOC(=O)Cc1ccc(OCC(=O)N(CC)CC)c(OC)c1	-5.69% [at 35.3 µM] (inactive)
Cc1ccc2c(c1)C1CN(C)CCC1N2 (stereo unspecified)	0.479% [at 15.8 µM] (inactive)
C=CCN1CC[C@]23CCCC[C@H]2[C@H]1Cc1ccc(O)cc13	3.33% [at 35.3 µM] (inactive)
O=C(Cl)C(Cl)Cl	-1.39% (inactive)
